Measured values: the supplement of paper PMC9262897, “Low-cost anti-mycobacterial drug discovery using engineered E. coli” (Nature Communications, 2022)
Where a name gives a salt, the structure may show the parent alone. ± gives the standard deviation of the averaged measurements.

Assays:
Assay in all cases: growth (OD600 after 10 h); higher = more growth (less inhibition)
[1] = tested on: E. coli TESEC Alr+ wild-type control; settings: compound 0.1 mM; raw OD600 reference: median of DMSO wells 0.241, cell-free background 0.041
Description: (§1)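 TESEC Mtb Alr E. coli, or the Alr+ wild-type control, in 384-well plates with Prestwick library compounds at 0.1 mM and 1% DMSO, across arabinose induction levels of 1E3 to 1E7 nM. Growth is read as OD600 after 10 h at 37 °C in triplicate biological replicates.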

[2] = tested on: E. coli TESEC Mtb Alr; settings: compound 0.1 mM
Description: as §1

[3] = tested on: E. coli TESEC Mtb Asd; settings: compound 0.1 mM
Description: (§2)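 TESEC E. coli strains in which the native enzyme is deleted and replaced by arabinose-inducible Mtb Asd, DapB, CysH or TrpD, each grown in its selective medium. Strains were screened against the Prestwick library at 0.1 mM and 1% DMSO in 384-well format at low and high arabinose induction. Growth is read as OD600 after 10 h in triplicate.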

[4] = tested on: E. coli TESEC Mtb DapB; settings: compound 0.1 mM
Description: as §2

[5] = tested on: E. coli TESEC Mtb Alr; settings: compound 0.1 mM; remark: listed apart in the source
Description: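 TESEC Mtb Alr E. coli (ΔaraC ΔtolC ΔentC Δalr ΔdadX, arabinose-inducible Mtb Alr) or the Alr+ wild-type control strain, grown in defined M9-fructose medium without D-alanine in 96-well plates with Prestwick library compounds at 0.1 mM and 1% DMSO. Low Alr induction is 0.1 µM arabinose and high induction is 10 mM arabinose.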

[6] = arabinose 1000 nM, raw OD600 reference: median of DMSO wells 0.294, cell-free background 0.041
[7] = arabinose 10000 nM, raw OD600 reference: median of DMSO wells 0.264, cell-free background 0.041
[8] = arabinose 100000 nM, raw OD600 reference: median of DMSO wells 0.201, cell-free background 0.041
[9] = arabinose 1000000 nM, raw OD600 reference: median of DMSO wells 0.193, cell-free background 0.041
[10] = arabinose 10000000 nM, raw OD600 reference: median of DMSO wells 0.146, cell-free background 0.041
[11] = arabinose induction (level): High, raw OD600 reference: median of DMSO wells 0.331, cell-free background 0.041
[12] = arabinose induction (level): Low, raw OD600 reference: median of DMSO wells 0.417, cell-free background 0.041
[13] = arabinose induction (level): High, raw OD600 reference: median of DMSO wells […], cell-free background 0.041
[14] = arabinose induction (level): Low, raw OD600 reference: median of DMSO wells 0.227, cell-free background 0.041
[15] = arabinose 100 nM, raw OD600 reference: median of DMSO wells 0.413, cell-free background 0.052
[16] = arabinose 10000000 nM, raw OD600 reference: median of DMSO wells […], cell-free background 0.052

| Compound | growth [1] | growth [2, 6] | growth [2, 7] | growth [2, 8] | growth [2, 9] | growth [2, 10] | growth [3, 11] | growth [3, 12] | growth [4, 13] | growth [4, 14] | growth [5, 15] | growth [5, 16] |
| --- | --- | --- | --- | --- | --- | --- | --- | --- | --- | --- | --- | --- |
| NC(=O)c1cccnc1 [Nicotinamide] | 0.2773 ± 0.0019 | 0.335 ± 0.0062 | 0.302 ± 0.0031 | 0.263 ± 0.014 | 0.238 ± 0.014 | 0.155 ± 0.0058 | 0.447 ± 0.0077 | 0.45 ± 0.033 | 0.214 ± 0.01 | 0.258 ± 0.043 | 0.43 ± 0.024 | 0.453 ± 0.0089 |
| CC1CCc2cc(F)cc3c(=O)c(C(=O)O)cn1c23 (configuration not stated) [Flumequine] | 0.0491 ± 0.00083 | 0.04537 ± 0.00031 | 0.0396 ± 0.00065 | 0.0452 ± 0.0012 | 0.0416 ± 0.0004 | 0.04987 ± 0.00029 | 0.059 ± 0.0029 | 0.0732 ± 0.0099 | 0.0826 ± 0.0024 | 0.0692 ± 0.0075 | 0.0543 ± 0.0034 | 0.05097 ± 0.00047 |
| Nc1nc(=O)c2c([nH]1)NC[C@@H](CNc1ccc(C(=O)N[C@@H](CCC(=O)O)C(=O)O)cc1)N2C=O [Folinic acid calcium salt] | 0.255 ± 0.0064 | 0.289 ± 0.0096 | 0.274 ± 0.0059 | 0.204 ± 0.033 | 0.211 ± 0.016 | 0.1379 ± 0.0013 | 0.307 ± 0.0086 | 0.391 ± 0.08 | 0.203 ± 0.012 | 0.218 ± 0.014 | 0.397 ± 0.008 | 0.375 ± 0.019 |
| OC(CCN1CCCCC1)(c1ccccc1)C1CC2C=CC1C2 (configuration not stated) [Biperiden hydrochloride] | 0.23 ± 0.031 | 0.284 ± 0.0095 | 0.275 ± 0.0046 | 0.226 ± 0.03 | 0.155 ± 0.0033 | 0.154 ± 0.0039 | 0.194 ± 0.045 | 0.38 ± 0.094 | 0.159 ± 0.012 | 0.174 ± 0.016 | 0.415 ± 0.011 | 0.359 ± 0.035 |
| CN(C)CCCN1c2ccccc2Sc2ccccc21 [Promazine hydrochloride] | 0.189 ± 0.0053 | 0.227 ± 0.011 | 0.2724 ± 0.002 | 0.192 ± 0.01 | 0.129 ± 0.0026 | 0.158 ± 0.004 | 0.187 ± 0.03 | 0.261 ± 0.023 | 0.195 ± 0.017 | 0.254 ± 0.033 | 0.415 ± 0.0068 | 0.273 ± 0.0038 |
| C[C@]12CCC(=O)C=C1CC[C@@H]1[C@@H]2C(=O)C[C@@]2(C)[C@H]1CC[C@]2(O)C(=O)CO [Cortisone] | 0.216 ± 0.0023 | 0.278 ± 0.0049 | 0.237 ± 0.014 | 0.176 ± 0.011 | 0.1797 ± 0.00035 | 0.128 ± 0.0041 | 0.396 ± 0.078 | 0.445 ± 0.041 | 0.19 ± 0.0096 | 0.223 ± 0.023 | 0.41 ± 0.0069 | 0.336 ± 0.0035 |
| CC1CC(OC(=O)C(O)c2ccccc2)CC(C)(C)N1C (configuration not stated) [Eucatropine hydrochloride] | 0.245 ± 0.0073 | 0.326 ± 0.015 | 0.282 ± 0.0064 | 0.194 ± 0.0092 | 0.191 ± 0.0054 | 0.156 ± 0.0098 | 0.479 ± 0.008 | 0.432 ± 0.065 | 0.199 ± 0.033 | 0.227 ± 0.024 | 0.402 ± 0.014 | 0.36 ± 0.016 |
| O=C1c2c(O)ccc(O)c2C(=O)c2c(NCCNCCO)ccc(NCCNCCO)c21 [Mitoxantrone dihydrochloride] | 0.355 ± 0.0023 | 0.3551 ± 0.0031 | 0.3438 ± 0.0024 | 0.3501 ± 0.0014 | 0.3506 ± 0.001 | 0.3496 ± 0.0028 | 0.36 ± 0.0066 | 0.3445 ± 0.0031 | 0.348 ± 0.0055 | 0.348 ± 0.0049 | 0.231 ± 0.0097 | 0.292 ± 0.025 |
| COC(=O)CCc1ccc(OCC(O)CNC(C)C)cc1 (configuration not stated) [Esmolol hydrochloride] | 0.234 ± 0.014 | 0.295 ± 0.018 | 0.2542 ± 0.00042 | 0.218 ± 0.0079 | 0.195 ± 0.0068 | 0.129 ± 0.0016 | 0.242 ± 0.013 | 0.432 ± 0.022 | 0.195 ± 0.0058 | 0.227 ± 0.019 | 0.405 ± 0.015 | 0.388 ± 0.021 |
| C[C@@H]1C[C@H]2[C@@H]3C[C@H](F)C4=CC(=O)C=C[C@]4(C)[C@@]3(F)[C@@H](O)C[C@]2(C)[C@@]1(O)C(=O)COC(=O)C(C)(C)C [Flumethasone pivalate] | 0.207 ± 0.028 | 0.271 ± 0.028 | 0.267 ± 0.017 | 0.209 ± 0.016 | 0.182 ± 0.022 | 0.145 ± 0.012 | 0.256 ± 0.022 | 0.319 ± 0.066 | 0.2 ± 0.0088 | 0.239 ± 0.023 | 0.43 ± 0.025 | 0.373 ± 0.025 |
| OCc1cc(C(O)CNCCCCCCOCCCCc2ccccc2)ccc1O (configuration not stated) [Salmeterol] | 0.166 ± 0.0032 | 0.181 ± 0.012 | 0.159 ± 0.0031 | 0.171 ± 0.0065 | 0.0641 ± 0.0012 | 0.151 ± 0.0035 | 0.176 ± 0.01 | 0.202 ± 0.049 | 0.208 ± 0.017 | 0.214 ± 0.017 | 0.349 ± 0.0092 | 0.201 ± 0.033 |
| COC(=O)[C@H]1[C@H]2C[C@@H]3c4[nH]c5cc(OC)ccc5c4CCN3C[C@H]2C[C@@H](OC(=O)c2cc(OC)c(OC)c(OC)c2)[C@@H]1OC [Reserpine] | 0.201 ± 0.0092 | 0.234 ± 0.027 | 0.223 ± 0.02 | 0.214 ± 0.012 | 0.193 ± 0.012 | 0.214 ± 0.0036 | 0.333 ± 0.032 | 0.191 ± 0.0062 | 0.245 ± 0.0092 | 0.3 ± 0.038 | 0.408 ± 0.013 | 0.112 ± 0.076 |
| O=P(O)(O)C(O)(Cc1cccnc1)P(=O)(O)O [Risedronic acid monohydrate] | 0.247 ± 0.0087 | 0.2984 ± 0.0028 | 0.265 ± 0.0074 | 0.191 ± 0.0063 | 0.196 ± 0.0097 | 0.156 ± 0.0062 | 0.278 ± 0.053 | 0.376 ± 0.05 | 0.192 ± 0.014 | 0.26 ± 0.052 | 0.426 ± 0.015 | 0.277 ± 0.011 |
| CCCCCCCCCCCCCCCC[N+](C)(C)CCN(Cc1ccc(OC)cc1)c1ncccn1 [Thonzonium bromide] | 0.0453 ± 0.0014 | 0.08477 ± 0.00045 | 0.0958 ± 0.0043 | 0.0909 ± 0.0047 | 0.0447 ± 0.003 | 0.0932 ± 0.0021 | 0.0571 ± 0.0024 | 0.059 ± 0.0013 | 0.05637 ± 0.00046 | 0.0589 ± 0.002 | 0.226 ± 0.15 | 0.112 ± 0.01 |
| Oc1ccc(C2CNCCc3c2cc(O)c(O)c3Cl)cc1 (configuration not stated) [Fenoldopam] | 0.0924 ± 0.0031 | 0.0795 ± 0.0009 | 0.0538 ± 0.0026 | 0.0873 ± 0.0018 | 0.0562 ± 0.0034 | 0.086 ± 0.0096 | 0.113 ± 0.0085 | 0.126 ± 0.017 | 0.149 ± 0.035 | 0.135 ± 0.029 | 0.104 ± 0.048 | 0.0738 ± 0.006 |
| CCCCOc1ccc(CC(=O)NO)cc1 [Bufexamac] | 0.204 ± 0.0088 | 0.247 ± 0.014 | 0.243 ± 0.0037 | 0.202 ± 0.025 | 0.118 ± 0.0015 | 0.0983 ± 0.0016 | 0.33 ± 0.0049 | 0.418 ± 0.034 | 0.18 ± 0.013 | 0.222 ± 0.088 | 0.4 ± 0.018 | 0.284 ± 0.0052 |
